We go through 40 targets from the supplement of paper PMC11001985.

A number with no mark means an inactive call.

Sequence of UniProt Q15149 (Q15149 whole entry): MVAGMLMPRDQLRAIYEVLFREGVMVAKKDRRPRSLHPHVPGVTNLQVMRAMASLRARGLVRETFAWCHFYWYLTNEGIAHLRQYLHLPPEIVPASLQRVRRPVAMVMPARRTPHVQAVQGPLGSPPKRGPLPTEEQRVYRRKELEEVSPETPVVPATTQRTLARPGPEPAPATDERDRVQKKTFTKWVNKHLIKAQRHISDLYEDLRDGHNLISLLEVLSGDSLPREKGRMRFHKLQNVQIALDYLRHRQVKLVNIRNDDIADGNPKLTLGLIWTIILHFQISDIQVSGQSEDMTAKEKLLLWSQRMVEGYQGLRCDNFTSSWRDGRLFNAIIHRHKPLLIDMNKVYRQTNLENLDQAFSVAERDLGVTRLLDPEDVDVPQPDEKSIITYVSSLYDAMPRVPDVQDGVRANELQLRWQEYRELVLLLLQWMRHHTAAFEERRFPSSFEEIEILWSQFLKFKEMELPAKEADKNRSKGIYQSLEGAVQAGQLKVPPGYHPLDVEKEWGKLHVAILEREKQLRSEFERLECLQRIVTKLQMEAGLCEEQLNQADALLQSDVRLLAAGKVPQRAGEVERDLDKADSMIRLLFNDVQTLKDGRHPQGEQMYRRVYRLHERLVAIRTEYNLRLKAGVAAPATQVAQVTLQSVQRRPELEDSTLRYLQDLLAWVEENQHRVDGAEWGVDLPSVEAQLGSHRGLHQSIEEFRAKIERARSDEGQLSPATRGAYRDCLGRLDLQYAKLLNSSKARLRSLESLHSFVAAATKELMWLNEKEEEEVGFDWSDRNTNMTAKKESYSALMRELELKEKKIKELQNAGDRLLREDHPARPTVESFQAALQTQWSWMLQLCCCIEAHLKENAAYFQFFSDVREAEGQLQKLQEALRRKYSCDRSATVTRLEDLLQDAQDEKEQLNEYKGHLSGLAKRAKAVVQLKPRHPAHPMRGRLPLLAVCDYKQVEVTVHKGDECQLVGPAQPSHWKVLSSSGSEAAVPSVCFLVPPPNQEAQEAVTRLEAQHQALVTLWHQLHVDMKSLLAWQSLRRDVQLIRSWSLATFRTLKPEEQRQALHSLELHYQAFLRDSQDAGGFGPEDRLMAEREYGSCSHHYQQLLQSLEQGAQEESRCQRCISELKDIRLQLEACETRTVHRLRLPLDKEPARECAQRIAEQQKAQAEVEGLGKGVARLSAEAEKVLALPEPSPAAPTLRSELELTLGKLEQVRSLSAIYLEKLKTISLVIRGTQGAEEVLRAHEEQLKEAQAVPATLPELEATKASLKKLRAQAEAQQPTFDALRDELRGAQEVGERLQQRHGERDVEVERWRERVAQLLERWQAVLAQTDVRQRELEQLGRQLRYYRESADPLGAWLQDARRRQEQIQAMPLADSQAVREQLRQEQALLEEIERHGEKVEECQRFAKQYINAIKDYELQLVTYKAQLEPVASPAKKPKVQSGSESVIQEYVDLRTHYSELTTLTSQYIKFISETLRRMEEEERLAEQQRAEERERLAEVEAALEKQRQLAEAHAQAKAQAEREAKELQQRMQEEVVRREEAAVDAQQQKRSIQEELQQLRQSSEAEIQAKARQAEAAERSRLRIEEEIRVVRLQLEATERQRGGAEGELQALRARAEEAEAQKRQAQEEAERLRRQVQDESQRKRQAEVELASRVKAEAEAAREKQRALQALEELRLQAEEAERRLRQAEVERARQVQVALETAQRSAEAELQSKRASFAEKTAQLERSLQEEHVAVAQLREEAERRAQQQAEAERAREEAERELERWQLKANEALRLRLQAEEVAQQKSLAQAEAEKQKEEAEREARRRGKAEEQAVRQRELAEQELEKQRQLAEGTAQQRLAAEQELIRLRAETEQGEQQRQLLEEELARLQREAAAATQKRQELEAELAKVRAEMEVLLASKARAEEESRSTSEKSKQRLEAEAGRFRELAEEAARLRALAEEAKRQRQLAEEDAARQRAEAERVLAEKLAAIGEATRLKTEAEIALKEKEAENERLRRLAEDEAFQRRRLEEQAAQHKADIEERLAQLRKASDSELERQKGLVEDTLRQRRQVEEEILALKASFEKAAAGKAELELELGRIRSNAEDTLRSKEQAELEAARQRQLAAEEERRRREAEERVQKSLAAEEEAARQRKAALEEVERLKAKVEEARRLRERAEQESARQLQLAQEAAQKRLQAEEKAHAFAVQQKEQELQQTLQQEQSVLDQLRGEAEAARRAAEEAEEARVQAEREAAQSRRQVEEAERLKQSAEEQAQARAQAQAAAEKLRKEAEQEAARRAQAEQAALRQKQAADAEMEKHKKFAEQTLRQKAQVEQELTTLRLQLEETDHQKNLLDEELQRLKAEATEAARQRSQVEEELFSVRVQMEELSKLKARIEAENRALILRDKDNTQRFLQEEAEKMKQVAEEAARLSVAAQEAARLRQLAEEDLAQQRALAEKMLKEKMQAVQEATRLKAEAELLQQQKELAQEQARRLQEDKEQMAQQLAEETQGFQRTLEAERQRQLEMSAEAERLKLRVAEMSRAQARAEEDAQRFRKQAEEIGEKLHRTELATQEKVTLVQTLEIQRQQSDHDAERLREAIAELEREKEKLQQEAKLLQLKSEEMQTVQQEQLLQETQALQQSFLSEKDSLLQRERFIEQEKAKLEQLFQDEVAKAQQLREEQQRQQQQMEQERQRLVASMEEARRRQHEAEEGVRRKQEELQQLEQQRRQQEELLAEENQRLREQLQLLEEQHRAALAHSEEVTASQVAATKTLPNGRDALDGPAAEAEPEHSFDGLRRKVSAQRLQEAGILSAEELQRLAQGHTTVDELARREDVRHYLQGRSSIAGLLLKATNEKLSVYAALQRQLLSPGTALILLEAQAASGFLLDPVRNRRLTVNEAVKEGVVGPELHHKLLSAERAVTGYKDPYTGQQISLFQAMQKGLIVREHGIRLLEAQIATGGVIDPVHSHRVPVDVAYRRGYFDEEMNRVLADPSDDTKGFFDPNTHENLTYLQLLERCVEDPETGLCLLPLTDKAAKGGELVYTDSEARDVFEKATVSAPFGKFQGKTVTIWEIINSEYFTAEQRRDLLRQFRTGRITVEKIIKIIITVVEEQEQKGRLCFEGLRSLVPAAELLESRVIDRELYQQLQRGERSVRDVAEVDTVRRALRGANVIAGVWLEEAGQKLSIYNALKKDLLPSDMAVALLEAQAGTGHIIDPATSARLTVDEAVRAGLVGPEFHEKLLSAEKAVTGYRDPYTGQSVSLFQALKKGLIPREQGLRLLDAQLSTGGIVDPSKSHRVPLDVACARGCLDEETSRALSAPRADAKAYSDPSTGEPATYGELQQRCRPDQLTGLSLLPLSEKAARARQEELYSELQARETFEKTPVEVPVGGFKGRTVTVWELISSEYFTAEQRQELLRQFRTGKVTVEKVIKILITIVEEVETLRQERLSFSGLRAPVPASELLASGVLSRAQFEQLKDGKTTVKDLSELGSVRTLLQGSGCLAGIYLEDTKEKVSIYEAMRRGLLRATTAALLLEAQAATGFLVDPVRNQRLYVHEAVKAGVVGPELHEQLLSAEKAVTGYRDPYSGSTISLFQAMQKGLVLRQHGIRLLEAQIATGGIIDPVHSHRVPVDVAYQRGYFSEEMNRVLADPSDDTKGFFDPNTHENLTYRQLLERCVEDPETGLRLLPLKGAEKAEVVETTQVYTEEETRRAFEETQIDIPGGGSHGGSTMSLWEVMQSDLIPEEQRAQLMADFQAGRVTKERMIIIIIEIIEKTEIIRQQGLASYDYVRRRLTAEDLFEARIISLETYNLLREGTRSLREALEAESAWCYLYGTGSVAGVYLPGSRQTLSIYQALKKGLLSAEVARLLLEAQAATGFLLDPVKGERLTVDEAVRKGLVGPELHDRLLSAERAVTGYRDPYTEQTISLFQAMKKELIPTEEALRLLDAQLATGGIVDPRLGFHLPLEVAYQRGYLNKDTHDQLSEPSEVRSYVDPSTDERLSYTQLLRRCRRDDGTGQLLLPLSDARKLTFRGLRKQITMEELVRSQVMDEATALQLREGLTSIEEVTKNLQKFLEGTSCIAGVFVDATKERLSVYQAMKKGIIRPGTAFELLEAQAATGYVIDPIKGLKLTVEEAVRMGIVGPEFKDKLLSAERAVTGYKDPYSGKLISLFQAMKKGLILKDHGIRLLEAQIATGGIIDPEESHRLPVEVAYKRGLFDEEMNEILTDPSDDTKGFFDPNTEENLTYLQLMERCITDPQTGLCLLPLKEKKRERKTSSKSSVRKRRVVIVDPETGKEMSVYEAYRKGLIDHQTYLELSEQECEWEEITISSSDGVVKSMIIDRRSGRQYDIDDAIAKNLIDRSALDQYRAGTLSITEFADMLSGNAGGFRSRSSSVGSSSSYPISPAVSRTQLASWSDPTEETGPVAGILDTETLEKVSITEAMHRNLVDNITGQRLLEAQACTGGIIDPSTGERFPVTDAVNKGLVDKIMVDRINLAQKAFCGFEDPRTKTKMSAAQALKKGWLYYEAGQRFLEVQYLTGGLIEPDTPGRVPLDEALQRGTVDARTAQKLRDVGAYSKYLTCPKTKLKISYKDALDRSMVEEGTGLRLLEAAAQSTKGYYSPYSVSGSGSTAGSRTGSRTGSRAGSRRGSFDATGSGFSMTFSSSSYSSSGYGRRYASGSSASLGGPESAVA
Sequence of UniProt P61019 (P61019 whole entry, looked up): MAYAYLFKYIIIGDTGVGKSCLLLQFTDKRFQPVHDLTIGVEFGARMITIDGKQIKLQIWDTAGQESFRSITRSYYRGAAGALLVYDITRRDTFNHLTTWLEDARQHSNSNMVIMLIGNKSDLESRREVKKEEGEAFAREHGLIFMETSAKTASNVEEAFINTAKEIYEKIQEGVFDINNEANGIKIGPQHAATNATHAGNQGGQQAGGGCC
Sequence of UniProt Q96CT7 (Q96CT7 whole entry): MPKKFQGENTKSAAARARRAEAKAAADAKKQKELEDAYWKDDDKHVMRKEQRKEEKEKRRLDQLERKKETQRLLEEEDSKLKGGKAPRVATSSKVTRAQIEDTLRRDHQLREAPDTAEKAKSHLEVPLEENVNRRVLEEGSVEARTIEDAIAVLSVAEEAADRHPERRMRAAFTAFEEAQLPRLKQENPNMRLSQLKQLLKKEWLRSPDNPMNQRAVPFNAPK

Compound in this assay: C#CCNC(=O)CCSSCCC(=O)NCCc1ccc(C=O)c(C=O)c1
Put plainly: lysine labeling ratio R10:1 (500 µM / 50 µM probe), SILAC-ABPP in living cells; higher = lower intrinsic lysine reactivity toward the probe, active = 2 or less. Particulars: HeLa; probe concentrations 500 vs 50 µM. In short, it runs like this:
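SILAC light and heavy living HeLa cells in PBS at room temperature were labelled with 50 µM or 500 µM of an alkyne-tagged, disulfide-linked lysine probe, with forward and reverse label swaps. Mixed lysates were clicked to biotin-azide, trypsin-digested, captured on neutravidin, DTT-released, alkylated and analysed by LC-MS/MS on a TIMS-TOF Pro. R is the filtered median high-probe/low-probe MS1 peptide ratio per lysine, then the median across forward and reverse replicates. Ratios are capped at 20.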
For “SEMA3C (lysine site: K40) (UniProt Q99985)”, the “lysine labeling ratio R10:1” value was 3.38.
For the target “SCARB2 (lysine site: K129) (UniProt Q14108)”, the “lysine labeling ratio R10:1” value was 5.93.
Next, “RPS3A (lysine site: K249) (UniProt P61247)”: 1.8 (active); “SERBP1 (lysine site: K72) (UniProt Q8NC51)”: 1.17 (active).
In the case of UniProt Q15149 (lysine site: K3685) it was 6.03; in that of UniProt Q15149 (lysine site: K2553), 3.44; in that of UniProt Q9NYQ6 (lysine site: K324), 0.873 (active).
Take “ECE1 (lysine site: K197) (UniProt P42892)”: the “lysine labeling ratio R10:1” value was 2.89.
In the case of “ATP2A2 (lysine site: K757) (UniProt P16615)” it was 1.36 (active).
In the case of “FBLN1 (lysine site: K59) (UniProt P23142)” it was 1.25 (active); in that of “PLS3 (lysine site: K91) (UniProt P13797)”, 2.1.
In the case of UniProt P62829 (lysine site: K123) it was 0.877 (active); in that of “A2M (lysine site: K116) (UniProt P01023)”, 0.757 (active).
As for “HSP90B1 (lysine site: K683) (UniProt P14625)”, the “lysine labeling ratio R10:1” value is 4.36.
Next, UniProt P54851 (lysine site: K126): 3.69; UniProt P22413 (lysine site: K503): 1.89 (active).
In the case of “DSG2 (lysine site: K406) (UniProt Q14126)” it was 3.75.
Next, “VCL (lysine site: K778) (UniProt P18206)”: 1.11 (active); UniProt P46781 (lysine site: K155): 2.28; “APOA4 (lysine site: K79) (UniProt P06727)”: 1.22 (active).
On to “FLNB (lysine site: K987) (UniProt O75369)”, for which the “lysine labeling ratio R10:1” value was 5.99.
In the case of “RAB2A (lysine site: K130) (UniProt P61019)” it was 1.45 (active).
In the case of “EPHA2 (lysine site: K476) (UniProt P29317)” it was 3.45; in that of “SLC39A10 (lysine site: K317) (UniProt Q9ULF5)”, 6.58.
On to “RPL10A (lysine site: K212) (UniProt P62906)”, for which the “lysine labeling ratio R10:1” value was 1.53 (active).
Next, UniProt P06576 (lysine site: K522): 3.5; “EIF3H (lysine site: K274) (UniProt O15372)”: 1.92 (active); “DSG2 (lysine site: K561) (UniProt Q14126)”: 6.57.
Next, UniProt Q15149 (lysine site: K3027): 2.74; “HSPA9 (lysine site: K345) (UniProt P38646)”: 1.17 (active).
Regarding “CCDC124 (lysine site: K94) (UniProt Q96CT7)”, the “lysine labeling ratio R10:1” value is 4.68.
As to “LDLR (lysine site: K603) (UniProt P01130)”, the “lysine labeling ratio R10:1” value was 1.19 (active).
Take “DNAJA1 (lysine site: K136) (UniProt P31689)”: the “lysine labeling ratio R10:1” value was 1.69 (active).
Next, “DDX5 (lysine site: K490) (UniProt P17844)”: 5.18.
Next, “FLNA (lysine site: K2025) (UniProt P21333)”: 3.25; “FLNA (lysine site: K724) (UniProt P21333)”: 1.76 (active).
Next, “PA2G4 (lysine site: K288) (UniProt Q9UQ80)”: 0.997 (active); “NUCB2 (lysine site: K84) (UniProt P80303)”: 1.63 (active); “RPL5 (lysine site: K283) (UniProt P46777)”: 1.68 (active).
Take “ITGA6 (lysine site: K310) (UniProt P23229)”: the “lysine labeling ratio R10:1” value was 1.72 (active).
